# Laboratory results from article PMC4336329 (PLoS ONE, 2015).
# The whole screen tested about 310,000 compounds, of which about 14,000 (4.5%) showed an effect of 50% or more. Effects have a minus sign here. Shown is part of a subset that was picked to be rich in strong results.
# Biological target: human ether-à-go-go-related gene (hERG) potassium channel (human, UniProt Q12809)
# Experiment: primary screen, population patch clamp on CHO cells stably expressing hERG; higher = less effect of the substance
# 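Note: peak tail current of the secondary pulse compared with the same well before compound.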
# Sequence of human ether-à-go-go-related gene (hERG) potassium channel (Q12809 whole entry, looked up): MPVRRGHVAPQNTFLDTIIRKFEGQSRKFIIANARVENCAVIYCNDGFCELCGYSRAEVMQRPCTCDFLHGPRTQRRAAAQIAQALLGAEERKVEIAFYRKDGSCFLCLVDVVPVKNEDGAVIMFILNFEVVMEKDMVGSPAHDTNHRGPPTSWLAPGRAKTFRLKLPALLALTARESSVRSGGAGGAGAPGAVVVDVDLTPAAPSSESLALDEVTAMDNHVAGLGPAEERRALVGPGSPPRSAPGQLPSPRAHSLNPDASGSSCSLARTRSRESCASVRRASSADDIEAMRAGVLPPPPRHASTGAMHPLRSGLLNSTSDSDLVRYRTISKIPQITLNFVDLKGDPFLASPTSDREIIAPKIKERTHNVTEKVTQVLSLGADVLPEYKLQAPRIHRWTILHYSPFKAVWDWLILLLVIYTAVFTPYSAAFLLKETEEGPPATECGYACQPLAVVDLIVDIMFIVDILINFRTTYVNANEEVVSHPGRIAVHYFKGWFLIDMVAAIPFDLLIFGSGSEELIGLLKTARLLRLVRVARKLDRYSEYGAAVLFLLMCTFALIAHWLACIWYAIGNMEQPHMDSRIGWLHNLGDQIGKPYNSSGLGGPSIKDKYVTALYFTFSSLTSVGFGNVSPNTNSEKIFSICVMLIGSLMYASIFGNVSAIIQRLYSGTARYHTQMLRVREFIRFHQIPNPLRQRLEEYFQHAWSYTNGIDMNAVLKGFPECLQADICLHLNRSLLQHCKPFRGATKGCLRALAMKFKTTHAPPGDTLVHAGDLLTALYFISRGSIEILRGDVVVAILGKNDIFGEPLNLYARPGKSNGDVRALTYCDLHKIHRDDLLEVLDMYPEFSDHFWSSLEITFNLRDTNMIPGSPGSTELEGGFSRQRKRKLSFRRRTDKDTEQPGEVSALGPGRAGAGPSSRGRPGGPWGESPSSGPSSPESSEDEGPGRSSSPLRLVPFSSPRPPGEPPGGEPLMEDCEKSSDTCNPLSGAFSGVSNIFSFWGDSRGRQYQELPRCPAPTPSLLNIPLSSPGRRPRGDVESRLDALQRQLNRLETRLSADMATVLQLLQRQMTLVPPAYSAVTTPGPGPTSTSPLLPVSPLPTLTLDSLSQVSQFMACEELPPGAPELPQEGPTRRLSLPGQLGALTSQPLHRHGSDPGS
row,SMILES,"hERG current change (%, negative = inhibition) at 10uM"
1,Cc1cc(Br)ccc1NC(=O)CN(C)C(=O)COc1cccc2c1OC(C)(C)C2,-8.15%
2,CN(C(=O)COC(=O)CNS(=O)(=O)/C=C/c1ccccc1)C1CCS(=O)(=O)C1 (stereo not drawn),23.3%
3,Cc1cccc(OCC(O)Cn2c(=N)n(CCN3CCCCC3)c3ccccc32)c1.Cl (stereo not drawn),-80.5%
4,COc1ccc(C(=O)N2CCC(C(=O)Nc3ccc(OC)c(OC)c3)CC2)cc1,1.37%
5,CN1CCN(c2ccc(NC(=O)c3ccc4c(c3)OCCO4)cc2Cl)CC1,-81.2%
6,COc1ccccc1N1CCN(C(=O)CCSCc2ccccc2F)CC1,4.41%
7,Cc1ccc2nc3c(cc(C(=O)NCCc4ccccc4)c(=N)n3CC3CCCO3)c(=O)n2c1 (stereo not drawn),-76.9%
8,O=C(c1cccc(F)c1)N1CCN(c2ccc([N+](=O)[O-])c(N3CCOCC3)c2)CC1,-25%
9,Cc1cccc(NC(=O)CSCC(=O)Nc2ccccc2N2CCCC2)c1,-90%
10,O=C(NCCN1CCOCC1)c1ccc(Cl)c(S(=O)(=O)N2CCCC2)c1,-0.109%
11,COCCCN(C(=S)Nc1cc(Cl)cc(Cl)c1)C(C)c1ccccn1 (stereo not drawn),-38.8%
12,Cc1ccc(F)cc1CNC(=O)C1CCC(=O)N(CCCN2CCCC2=O)C1 (stereo not drawn),14.6%
13,CCC(C)(C)C1CCc2c(sc(NC(=O)c3ccoc3C)c2C(N)=O)C1 (stereo not drawn),17.8%
14,CCCN(Cc1nnc(-c2ccccc2Cl)o1)C(=O)c1ccc(C)c(S(=O)(=O)N2CCOCC2)c1,-55.8%
15,CCOC(=O)Nc1sc(C(=O)N(C)C)c(C)c1C(=O)OCC,5.73%
16,Cc1cc(=O)n2nc(N3CCCC(C(=O)N4CCOCC4)C3)sc2n1 (stereo not drawn),3.1%
17,COc1ccc(N2CCN(C(=O)COC(=O)CCOc3cc(C)ccc3C)CC2)cc1,0.516%
18,COc1ccccc1/C=C1\SC(=S)N(CCC(=O)NCCCn2ccnc2)C1=O,-44.7%
19,c1ccc(CN2CCC(Nc3nc(-c4cccnc4)nc4ccccc34)CC2)cc1,-80.5%
20,COc1ccc(S(=O)(=O)N2CCN(c3ccc4nnc(-c5ccc(F)cc5)n4n3)CC2)cc1,-19.4%

row,SMILES,"hERG current change (%, negative = inhibition) at 10uM"
1,Cc1cc(NC(=O)CSc2nnc(-c3ccc(Br)o3)n2Cc2ccccc2)no1,-51.2%
2,Cc1ccc2c(c1)C1CN(C)CCC1N2S(=O)(=O)c1ccccc1 (stereo not drawn),-32.4%
3,COc1cc(CN2CCCC(C(=O)c3sccc3C)C2)cc(Cl)c1O (stereo not drawn),-53.8%
4,O=C(O)C1CSC(c2ccccc2Cl)N1C(=O)c1ccc(Cl)cc1 (stereo not drawn),14.9%
5,CN1CCN(c2ccc(S(=O)(=O)N3CCCCC3)cc2NC(=O)COc2cccc(Cl)c2)CC1,-49.1%
6,COc1ccc(CCNC(=O)C(NS(=O)(=O)c2ccc3c(c2)CCN3C(C)=O)C(C)C)cc1OC (stereo not drawn),25.1%
7,COc1ccc(C(O)C(C)NC(C)C(O)c2ccc(OC)cc2)cc1 (stereo not drawn),4.3%
8,CCn1c(-c2ccc([N+](=O)[O-])cc2)n[nH]c1=S,9.07%
9,CCN1CCCC1CNC(=O)Cn1cc2c(n1)CCC(C)C2 (stereo not drawn),5.4%
10,COc1ccc(Nc2ncnc3ccc([N+](=O)[O-])cc23)c(OC)c1,-0.867%
11,O=C(c1ccc2c3c(cccc13)CC2)C1CCCN(Cc2ncc[nH]2)C1 (stereo not drawn),-55.7%
12,CCOC(=O)C1=C(N)Oc2c(oc(CO)cc2=O)C1c1c(F)cccc1Cl (stereo not drawn),0.47%
13,O=C(O)CCCCCn1c(SCC(=O)N2CCCC2)nc2ccsc2c1=O,16.9%
14,O=C(O)/C=C/C(=O)N1CCN(C(c2ccccc2)c2ccccc2)CC1,40.8%
15,COc1ccc(-n2ccc(=O)c3c2CCCC3=O)cc1,13.5%
16,CCN(CC)CCNC(=O)c1ccc(NC(=O)Cc2ccccc2F)cc1,-6.75%
17,CO/N=C/c1cccn1-c1nccc(OC)c1C#N,19.1%
18,O=C1CCCN1CC(=O)N1CCCC(N2CCN(c3cccc(Cl)c3)CC2)C1 (stereo not drawn),8.15%
19,CCN(CC(=O)Nc1ccc(OC)cc1)CC(=O)Nc1ccc(Br)cc1F,-67.4%
20,CCC(C)(C)n1nnnc1C(c1cccnc1)N1CCCc2ccccc21 (stereo not drawn),-19.6%

row,SMILES,"hERG current change (%, negative = inhibition) at 10uM"
1,Cl.Oc1cccc(Nc2nc(-c3ccccc3Cl)nc3ccccc23)c1,7.09%
2,Cl.O=C1CC[C@@]2(O)[C@H]3Cc4ccc(O)c5c4[C@@]2(CCN3CC2CC2)[C@H]1O5,0.91%
3,CCCc1nc2oc3cc(OC)ccc3c(=O)c2c(=O)n1CCc1ccccc1,-38.3%
4,Cc1cc(-n2cccn2)ccc1CN1CCN(C2CCCC2)C(CCO)C1 (stereo not drawn),-73.5%
5,COc1ccc(N2CCN(c3ncnc4scc(-c5ccc(C)cc5)c34)CC2)cc1,13%
6,COc1ccc(C2(CNS(=O)(=O)c3ccc(C)cc3)CCOCC2)cc1,15.4%
7,O=C(CSCc1ccccc1)Nc1ccc(F)c(F)c1,-3.2%
8,COc1ccc(Cl)cc1NC(=O)CN(C)C(=O)c1cc2c(F)cccc2s1,-6.32%
9,Cc1ccc(S(=O)(=O)N2CCN(C(=O)c3c(-c4ccccc4)noc3C)CC2)cc1C,1.83%
10,CN(C)CCNc1ncnc2c1sc1nc(N3CCCC3)c3c(c12)CC(C)(C)OC3,-20.4%
11,Cc1oc(-c2cccc(Cl)c2)nc1CN(C)C1CCOC1 (stereo not drawn),0.385%
12,NC(=O)c1ccsc1NC(=O)COC(=O)c1ccc(Cl)cc1,-5.38%
13,Cc1cccc(Nc2nc(N)nc(CN3CCN(c4ccccc4F)CC3)n2)c1,-68.2%
14,CCOc1ccc(C(=O)c2nc3c(n2O)CCCC3)cc1,18.5%
15,CCOC(=O)c1c(C)n(C)c2cc(Br)c(OC)cc12,15.6%
16,O=C(NCCN1C(=O)S/C(=C\c2ccc(F)cc2)C1=O)c1cccc(S(=O)(=O)N2CCOCC2)c1,-3.04%
17,FC(F)(F)c1ccccc1CN1CCC(Cc2ccccc2)CC1,12%
18,Cl.Oc1ccc(Nc2ncnc3c2oc2ccccc23)cc1,-4.8%
19,CCCn1c(SCN2C(=O)c3ccccc3C2=O)nc2cc(Cl)ccc2c1=O,16.5%
20,O=C(Nc1ccc(Br)cc1)N1CCc2ccccc2C1,2.91%
